{"source": "PubChem BioAssay AID1974", "about": "(The Scripps Research Institute Molecular Screening Center, 2009)", "note": "Out of some 300,000 compounds screened, about 3,200 (1.1%) were called active. The sample as a whole holds a higher share of actives than the screen did. Unmarked numbers belong to inactive results.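 Rule for the calls: active = inhibition above the campaign mean inhibition plus 3 SD (cut at about 35% in these data); inactive = the rest.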"}
{"target": "Glutathione S-transferase omega-1 (Homo sapiens) (UniProt P78417)", "sequence (P78417 whole entry, looked up)": "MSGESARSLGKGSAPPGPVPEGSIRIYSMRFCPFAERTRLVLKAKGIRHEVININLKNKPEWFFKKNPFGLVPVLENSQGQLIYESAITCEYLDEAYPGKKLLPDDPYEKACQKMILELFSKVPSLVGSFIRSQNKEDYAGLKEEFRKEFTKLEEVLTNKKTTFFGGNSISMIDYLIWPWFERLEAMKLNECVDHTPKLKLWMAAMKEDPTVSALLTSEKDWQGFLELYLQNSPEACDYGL", "experiment": "human GSTO1 enzyme inhibition – biochemical, fluorescence polarization, counter-screen for RBBP9 inhibitor project, primary screen (AID 1974);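 note: 0% = GSTO1-1 with DMSO and 100% = wells lacking GSTO1-1 enzyme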", "settings": "recombinant GSTO1, activity-based probe fluorescence polarization; at 5.96 µM; stronger effect = higher value"}
{"smiles": "COc1ccc(N2CCN(S(=O)(=O)c3cc4c5c(c3)C(C)C(=O)N5CCC4)CC2)cc1", "note": "(stereo unspecified)", "inhibition": "8.18%"}
{"smiles": "Cc1ccc(N(Cc2cc(=O)[nH]c3ccccc23)C(=O)CCl)cc1", "inhibition": "80% (active)"}
{"smiles": "CC(=O)N(C1=C(Cl)C(=O)c2ccccc2C1=O)c1ccc(C(=O)O)cc1", "inhibition": "79.7% (active)"}
{"smiles": "Cc1ccc(C(=O)OCC(=O)N2CC(C)CC(C)C2)cc1S(=O)(=O)N1CCCCC1", "note": "(stereo unspecified)", "inhibition": "1.6%"}
{"smiles": "Cc1cc(C)n2nc(C(=O)OC(C)C(=O)c3cc(C)c(C)cc3C)nc2n1", "note": "(stereo unspecified)", "inhibition": "3.12%"}
{"smiles": "CN1CCN(/N=C/c2ccc(-c3ccc([N+](=O)[O-])cc3)o2)CC1", "inhibition": "3.62%"}
{"smiles": "Cc1cc(C)c(S(=O)(=O)NCC(c2ccc3c(c2)OCO3)N2CCOCC2)c(C)c1", "note": "(stereo unspecified)", "inhibition": "3.98%"}
{"smiles": "CC(=O)CC(CC(=O)NC1CCCCC1)c1ccccc1", "note": "(stereo unspecified)", "inhibition": "5.92%"}
{"smiles": "CC(NC(=O)COC(=O)c1cc(=O)[nH]c2ccccc12)c1ccccc1", "note": "(stereo unspecified)", "inhibition": "-7.45%"}
{"smiles": "CCCNC(=O)c1c(N)n(-c2ccc(S(N)(=O)=O)cc2)c2nc3ccccc3nc12", "inhibition": "-3.18%"}
{"smiles": "CN(C)[C@@H]1C(=O)C(C(N)=O)=C(O)[C@@]2(O)C(=O)C3=C(O)c4c(O)ccc(Cl)c4[C@@H](O)[C@H]3C[C@@H]12", "inhibition": "69.1% (active)"}
{"smiles": "CCOC(=O)[C@H]1[C@H]2COc3ccc(Cl)cc3[C@@H]2N2C(=O)c3cc(C)ccc3NC(=O)[C@@]12C", "inhibition": "1.13%"}
{"smiles": "COCCN1C=C2C(=O)C(C)(OC(=O)C3CCCC3)C(=O)C=C2C=C1c1ccsc1", "note": "(stereo unspecified)", "inhibition": "45.6% (active)"}
{"smiles": "CCOC(=O)c1c(NC(=O)c2ccc(S(=O)(=O)N(C)CC3CCCO3)cc2)sc2c1CC(C)(C)NC2(C)C", "note": "(stereo unspecified)", "inhibition": "55.4% (active)"}
{"smiles": "CCOC(=O)C(C)N(c1ccccc1Cl)S(C)(=O)=O", "note": "(stereo unspecified)", "inhibition": "2.86%"}
{"smiles": "CCOC(=O)c1cnc(-c2ccccc2)nc1Oc1ccc(C)cc1", "inhibition": "2.24%"}
{"smiles": "Cc1ccc(S(=O)(=O)Nc2nc3ccccc3nc2N2CCc3ccccc3C2)cc1", "inhibition": "0.1%"}
{"smiles": "CCN(CC(=O)Nc1c(F)cccc1F)C(=O)c1ccc(S(=O)(=O)N2CCCCC2)cc1", "inhibition": "3.32%"}
{"smiles": "COc1ccc(S(=O)(=O)N2CCOCC2)cc1NC(=O)COc1ccccc1", "inhibition": "13.6%"}
{"smiles": "Cc1ccc2c(c1)N(CC(=O)NCC1CCCO1)C(=O)CO2", "note": "(stereo unspecified)", "inhibition": "-3.07%"}
{"smiles": "CCCc1nc2ccccc2c(=O)n1NC(=O)c1c(O)c2ccccc2[nH]c1=O", "inhibition": "5.47%"}
